# From PubChem BioAssay (NCI)
# The panel holds about 83,000 compounds, 20% with a hit somewhere; the sample as a whole holds those more often.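 Assay: single dose, 48 h. Readout: percent growth (0 = no net growth; negative = cell death). Active: <10.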 A number with no mark means an inactive call. Activity calls are given as the source filed them.
# What was measured:
# Test in all cases: NCI-60 one-dose screen, 48 h (100 = growth as untreated, 0 = no growth, -100 = all killed)
# Details in all cases: 10 µM
# NCI-H23 lung = system: NCI-H23 lung
# NCI-H226 lung = system: NCI-H226 lung
# NCI-H322M lung = system: NCI-H322M lung
# HOP-62 NSCLC = system: HOP-62 NSCLC
# NCI-H460 lung = system: NCI-H460 lung
# HOP-92 NSCLC = system: HOP-92 NSCLC
# NCI-H522 lung = system: NCI-H522 lung
# A549/ATCC NSCLC = system: A549/ATCC NSCLC
# 786-0 renal = system: 786-0 renal
# COLO 205 colon = system: COLO 205 colon
# DU-145 prostate = system: DU-145 prostate
# K-562 leukemia = system: K-562 leukemia
# MALME-3M melanoma = system: MALME-3M melanoma
# MDA-MB-231 breast = system: MDA-MB-231 breast
# SF-268 CNS = system: SF-268 CNS
# SF-295 CNS = system: SF-295 CNS
# SF-539 CNS = system: SF-539 CNS
# UACC-257 melanoma = system: UACC-257 melanoma
# M14 melanoma = system: M14 melanoma
SMILES,growth (NCI-H23 lung),growth (NCI-H226 lung),growth (NCI-H322M lung),growth (HOP-62 NSCLC),growth (NCI-H460 lung),growth (HOP-92 NSCLC),growth (NCI-H522 lung),growth (A549/ATCC NSCLC),growth (786-0 renal),growth (COLO 205 colon),growth (DU-145 prostate),growth (K-562 leukemia),growth (MALME-3M melanoma),growth (MDA-MB-231 breast),growth (SF-268 CNS),growth (SF-295 CNS),growth (SF-539 CNS),growth (UACC-257 melanoma),growth (M14 melanoma)
Cc1ccc(-c2nc(Nc3ccc(C)c(S(N)(=O)=O)c3)c3ccccc3n2)cc1,79%,84.1%,79.7%,96.3%,11.9%,104%,112%,43.4%,33.7%,90.5%,35%,5.02% (active),92.4%,96.5%,96.1%,85.2%,-31.3% (active),104%,63.2%
CC(C)Sc1nc(NC2CC2)c(C#N)c(-c2ccccc2)n1,75.5%,22.4%,77.4%,33.9%,75.1%,58.4%,60.9%,48.6%,28.5%,90.5%,86.2%,90%,104%,58.9%,61%,54.9%,42%,103%,117%
O=C(N/C(=C1/OCCN1Cc1ccccc1)[P+](c1ccccc1)(c1ccccc1)c1ccccc1)c1ccccc1,-5.42% (active),-5.51% (active),58.7%,44.8%,3.22% (active),-16.5% (active),-6.25% (active),47.6%,4.98% (active),4.11% (active),-15.1% (active),8.08% (active),-60.6% (active),0.242% (active),21.1%,31.4%,25.3%,-4.84% (active),19.4%
CCCn1c(=O)c2[nH]c(-c3ccc(OCc4nc5ccc(C(F)(F)F)cc5[nH]4)cc3)nc2n(CCC)c1=O,11.1%,37.8%,69.2%,87%,41.4%,67.7%,23.6%,46.7%,42.8%,59.3%,58.3%,34.9%,14.2%,11.1%,57.2%,38.8%,1.94% (active),65.5%,59.5%
O=c1[nH]c2ccc(Cl)cc2cc1CSc1ccc(Nc2nccc(-c3ccc4ccccc4c3)n2)cc1,81.9%,50.5%,95.5%,85.8%,20.8%,88.1%,80.5%,22.7%,64.8%,31.8%,38.3%,85.7%,20%,55.2%,68%,111%,94.1%,112%,88.4%
O=C(/C=C/Nc1ccccc1)c1ccc2c(c1)Nc1ccccc1S2,70%,43.5%,75.7%,53.5%,62.5%,98.7%,61.4%,87.7%,87.2%,100%,84.3%,90.6%,71.5%,69.2%,81.2%,78.1%,59.9%,96.7%,93.8%
Cc1ccc(/C=C/C(=O)c2ccc(NC(=O)CSc3nnc(-c4c[nH]c5ccccc45)n3-c3ccccc3)cc2)cc1,74.3%,80.7%,92.8%,95.8%,84.6%,92%,81.7%,95.9%,109%,102%,93%,64.1%,93.9%,83.7%,82.2%,92.4%,7.12% (active),111%,82.1%
